Results reported in PubChem BioAssay (NCATS).
Records with an inconclusive call do not appear. The source made the active and inactive calls. Unless noted, the call rests on the fitted dose curve.

Key:
[1] = qHTS for Inhibitors of the Functional Ribonucleoprotein Complex (vRNP) of Lassa (LASV) Arenavirus: LASV Primary Screen - GLuc reporter signal (AID 1347082; calls by dose curve; tested in HEK293 reporter line; further: nearly all actives have a fitted effect of over 60% in size; on activity change, negative = inhibition: series mostly up to about 57 µM)
[2] = qHTS for Inhibitors of the Functional Ribonucleoprotein Complex (vRNP) of Lassa (LASV) Arenavirus: Viability assay - alamar blue signal for LASV Primary Screen (AID 1347083; calls by dose curve; tested in HEK293 reporter line; further: nearly all actives have a fitted effect of over 80% in size; on activity change, negative = reduced viability: series mostly up to about 57 µM)
[3] = qHTS for Inhibitors of the Functional Ribonucleoprotein Complex (vRNP) of Lymphocytic Choriomeningitis Arenaviruses (LCMV): Viability assay - alamar blue signal for LCMV Primary Screen (AID 1347085; calls by dose curve; tested in HEK293 reporter line; further: nearly all actives have a fitted effect of over 80% in size; on activity change, negative = lower viability: series mostly up to about 57 µM)
[4] = target: Nucleoprotein (Lymphocytic choriomeningitis virus (strain Armstrong)) (UniProt P09992); assay: qHTS for Inhibitors of the Functional Ribonucleoprotein Complex (vRNP) of Lymphocytic Choriomeningitis Arenaviruses (LCMV): LCMV Primary Screen - GLuc reporter signal (AID 1347086); further: nearly all actives have a fitted effect of over 70% in size; on activity change, negative = inhibition: series mostly up to about 57 µM
Nucleoprotein (Lymphocytic choriomeningitis virus (strain Armstrong)), sequence (P09992 whole entry, looked up): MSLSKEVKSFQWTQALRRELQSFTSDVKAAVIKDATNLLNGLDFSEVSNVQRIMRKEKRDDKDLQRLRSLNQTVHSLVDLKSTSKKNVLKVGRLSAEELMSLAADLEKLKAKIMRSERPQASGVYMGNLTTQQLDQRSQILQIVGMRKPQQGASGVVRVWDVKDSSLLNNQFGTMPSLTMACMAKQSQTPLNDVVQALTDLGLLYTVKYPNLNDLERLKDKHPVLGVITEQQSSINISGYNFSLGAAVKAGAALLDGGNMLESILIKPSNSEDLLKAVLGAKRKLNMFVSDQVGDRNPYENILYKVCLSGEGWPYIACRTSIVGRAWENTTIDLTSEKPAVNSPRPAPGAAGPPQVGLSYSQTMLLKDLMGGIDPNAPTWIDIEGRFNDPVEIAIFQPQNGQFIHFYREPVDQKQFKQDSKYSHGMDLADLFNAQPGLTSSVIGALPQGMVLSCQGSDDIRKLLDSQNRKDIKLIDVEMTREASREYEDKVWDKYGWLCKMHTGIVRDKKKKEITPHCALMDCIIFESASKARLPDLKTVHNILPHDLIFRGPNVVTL
On the % scale 0 is the no-effect control and ±100 the full control effect; potency means the concentration at half of the fitted maximal effect.

CC(=O)NC(Cc1cnc[nH]1)C(=O)O (stereo not given)
inactive: Potency [1] | Potency [2] | Potency [3] | Potency [4]

O=C1CCCC2[C@@H]3CCC[N@+]4([O-])CCC[C@H](CN12)C34 (stereo not given in full)
inactive: Potency [1] | Potency [2] | Potency [3] | Potency [4]

COc1cc(OC)c2ccc(=O)oc2c1
inactive: Potency [1] | Potency [2] | Potency [3] | Potency [4]

COc1cc(C(C)=O)cc(OC)c1O
inactive: Potency [1] | Potency [2] | Potency [3] | Potency [4]

CC1CCC[C@H](O)CCCCCc2cc(O)cc(O)c2C(=O)O1 (stereo not given in full)
inactive: Potency [1] | Potency [2] | Potency [3] | Potency [4]

Cc1[nH]c(C=C2C(=O)Nc3ccc(S(=O)(=O)N(C)c4cccc(Cl)c4)cc32)c(C)c1C(=O)N1CCN(C)CC1
inactive: Potency [1] | Potency [2] | Potency [3] | Potency [4]

C=CC(C)(C)O[C@@H]1O[C@H](CO)[C@@H](O)[C@H](O)[C@H]1O
inactive: Potency [1] | Potency [2] | Potency [3] | Potency [4]

O=c1oc(-c2ccc(O)c(O)c2)cc2cc(O)cc(O)c12
inactive: Potency [1] | Potency [2] | Potency [3] | Potency [4]

CC(C)CCCCCCCCCCCCC(=O)NCC(=O)NC1C(O)C(O)C(Nc2ncnc3nc[nH]c23)OC1C(O)CO (stereo not given)
inactive: Potency [1] | Potency [2] | Potency [3] | Potency [4]

CC(C)(O)Cc1ccccc1
inactive: Potency [1] | Potency [2] | Potency [3] | Potency [4]

C[C@@H]1CC[C@]2(C(=O)O[C@@H]3O[C@H](CO)[C@@H](O)[C@H](O)[C@H]3O)CC[C@]3(C)C(=CCC4[C@@]5(C)C[C@@H](O)[C@H](O)[C@@](C)(C(=O)O[C@@H]6[C@H](O)C[C@@]7(C)C(CC[C@]8(C)C7CC=C7[C@H]9[C@](C(=O)O[C@@H]%10O[C@H](CO)[C@@H](O)[C@H](O)[C@H]%10O)(CC[C@@H](C)[C@@]9(C)O)CC[C@]78C)[C@@]6(CO)C(=O)O)C5CC[C@]43C)[C@@H]2[C@]1(C)O (stereo not given in full)
inactive: Potency [1] | Potency [2] | Potency [3] | Potency [4]

O=c1c(O)c(-c2cc(O)c(O)c(O)c2)oc2cc(O)ccc12
inactive: Potency [1] | Potency [2] | Potency [3] | Potency [4]

COc1c2c(nc3occc13)C(CC=C(C)C)(OC)C(=O)C=C2 (stereo not given)
inactive: Potency [1] | Potency [2] | Potency [3] | Potency [4]

COc1cc(C(=O)OC2C[C@H]3CC[C@@H](C2)N3)ccc1O (stereo not given in full)
inactive: Potency [1] | Potency [2] | Potency [3] | Potency [4]

C[C@H]1[C@H](C)CC[C@]2(C(=O)O)CC[C@]3(C)C(=CC[C@@H]4[C@@]5(C)C[C@@H](O)[C@H](O)C(C)(C)[C@@H]5CC[C@]43C)[C@H]12
inactive: Potency [1] | Potency [2] | Potency [3] | Potency [4]

C=C(C)C1Cc2cc3ccc(=O)oc3cc2O1 (stereo not given)
inactive: Potency [1] | Potency [2] | Potency [3] | Potency [4]

CC(C)(O)[C@@H]1Cc2c(ccc3ccc(=O)oc23)O1
inactive: Potency [1] | Potency [2] | Potency [3] | Potency [4]

Cc1cc(=O)c2c(O)c(O)ccc2o1
inactive: Potency [1] | Potency [2] | Potency [3] | Potency [4]

CC(C)CN(C[C@H](O)[C@H](Cc1ccccc1)NC(=O)O[C@H]1CCOC1)S(=O)(=O)c1ccc(N)cc1
inactive: Potency [1] | Potency [2] | Potency [3] | Potency [4]

O=c1ccc2cc3ccoc3c(O)c2o1
inactive: Potency [1] | Potency [2] | Potency [3] | Potency [4]

Cc1ccc(C(C)(C)O)cc1
inactive: Potency [1] | Potency [2] | Potency [3] | Potency [4]

CC(=O)OC1[C@H](Oc2c(O)c(C)c3c4c2[C@@H](C)CC[C@@H]4[C@@H](C)C[C@@H]3C=C(C)C)OC[C@@H](O)[C@@H]1O (stereo not given in full)
inactive: Potency [1] | Potency [2] | Potency [3] | Potency [4]

COc1cc(O)c2c(=O)c3c(O[C@H]4O[C@@H](CO)[C@H](O)[C@@H](O)[C@@H]4O)ccc(O)c3oc2c1
inactive: Potency [1] | Potency [2] | Potency [3] | Potency [4]

OC(CC(O)c1ccccc1)c1ccccc1 (stereo not given)
inactive: Potency [1] | Potency [2] | Potency [3] | Potency [4]

COC(=O)C1=CO[C@@H](O)[C@@H]2C(CO)=CC[C@@H]12
inactive: Potency [1] | Potency [2] | Potency [3] | Potency [4]

CCCCCCOC(=O)c1ccccc1
inactive: Potency [1] | Potency [2] | Potency [3] | Potency [4]

CC(C)(C)OC(=O)CN(Cc1ccc(Cl)cc1)Cc1ccc([N+](=O)[O-])s1
inactive: Potency [1] | Potency [2] | Potency [3] | Potency [4]

COc1c2c(nc3occc13)C(CC=C(C)C)(OC)C(O)CC2 (stereo not given)
inactive: Potency [1] | Potency [2] | Potency [3] | Potency [4]

CC1=CC=C(C(C)C)CC1
inactive: Potency [1] | Potency [2] | Potency [3] | Potency [4]

C=C1C[C@@]23CC4C5[C@@]6(C)C[C@H](O)C[C@@]57C2[C@H](O)[C@@H]1[C@H](O)[C@H]3[C@H]7N4C6
inactive: Potency [1] | Potency [2] | Potency [3] | Potency [4]

C[C@@H]1NC(=O)N[C@@H]1CCCCCC(=O)O
inactive: Potency [1] | Potency [2] | Potency [3] | Potency [4]

CC/C=C\C/C=C\C/C=C\C/C=C\C=C\C(O)CCCC(=O)O (stereo not given)
inactive: activity change, negative = inhibition [1] 1.12% [at 0.757 µM] | activity change, negative = reduced viability [2] 9.64% [at 0.757 µM] | activity change, negative = lower viability [3] 6.07% [at 0.757 µM] | activity change, negative = inhibition [4] 1.64% [at 0.757 µM]

O=c1cc(-c2ccccc2)oc2cc(O)ccc12
inactive: Potency [1] | Potency [2] | Potency [3] | Potency [4]

O=C(O)Cn1ccnc1
inactive: Potency [1] | Potency [2] | Potency [3] | Potency [4]

Cc1ccc2c(c1)C(=O)c1ccccc1C2=O
inactive: Potency [1] | Potency [2] | Potency [3] | Potency [4]

COc1ccc([C@@H](OC)[C@@]2(Cc3ccc(O)cc3)N=C(N)N(C)C2=O)cc1
inactive: Potency [1] | Potency [2] | Potency [3] | Potency [4]

OC[C@H]1O[C@@H](Oc2ccc(O)cc2)[C@H](O)[C@@H](O)[C@H]1O
inactive: Potency [1] | Potency [2] | Potency [3] | Potency [4]

Nc1nc2c(ncn2[C@@H]2O[C@H](COP(=O)(O)OP(=O)(O)O)[C@@H](O)[C@H]2O)c(=O)[nH]1
inactive: Potency [1] | Potency [2] | Potency [3] | Potency [4]

O=CN(O)CCCP(=O)(O)O
inactive: Potency [1] | Potency [2] | Potency [3] | Potency [4]

O=C(NC(Cc1ccccc1)C(=O)O)c1ccccc1 (stereo not given)
inactive: Potency [1] | Potency [2] | Potency [3] | Potency [4]

CC12CCC(=O)C=C1C(O)CC1C2CCC2(C)C1CCC2(O)C(=O)CO (stereo not given)
inactive: Potency [1] | Potency [2] | Potency [3] | Potency [4]

CC1(C)O[C@H]2C[C@@H]3[C@H]4CCC5=CC(=O)C=C[C@]5(C)[C@@]4(F)[C@@H](O)C[C@]3(C)[C@]2(C(=O)CO)O1
inactive: Potency [1] | Potency [2] | Potency [3] | Potency [4]

O=C1c2ccccc2C(=O)c2c(O)c(O)cc(O)c21
inactive: Potency [1] | Potency [2] | Potency [3] | Potency [4]

COc1cc2c(c(OC)c1OC)-c1c(cc3c(c1OC)OCO3)[C@@H](OC(C)=O)[C@H](C)[C@H](C)C2
inactive: Potency [1] | Potency [2] | Potency [3] | Potency [4]

CCCCCc1c2c(cc(O)c1C(=O)O)OC(=O)c1cc(C(=O)CCCC)c(OC)cc1O2
inactive: Potency [1] | Potency [2] | Potency [3] | Potency [4]

CC(=O)O[C@H]1C[C@@H]2CC[C@H]3[C@H]4C[C@H]([N+]5(C)CCCCC5)[C@@H](OC(C)=O)[C@@]4(C)CC[C@@H]3[C@@]2(C)C[C@H]1N1CCCCC1
inactive: Potency [1] | Potency [2] | Potency [3] | Potency [4]

CC1OC(Oc2ccc3ccc(=O)oc3c2-c2c(O)ccc3cc(Oc4ccc5ccc(=O)oc5c4)c(=O)oc23)C(O)C(O)C1O (stereo not given)
inactive: Potency [1] | Potency [2] | Potency [3] | Potency [4]

COc1ccc(CO)cc1
inactive: Potency [1] | Potency [2] | Potency [3] | Potency [4]

CC/C=C\CCOC(=O)c1ccccc1
inactive: Potency [1] | Potency [2] | Potency [3] | Potency [4]

C[C@H](CCC(=O)NCC(=O)O)[C@H]1CC[C@H]2[C@@H]3[C@H](O)C[C@@H]4C[C@H](O)CC[C@]4(C)[C@H]3C[C@H](O)[C@]12C
inactive: Potency [1] | Potency [2] | Potency [3] | Potency [4]

COc1ccc([C@@H]2CC(=O)c3c(O)cc(O[C@@H]4OC(CO[C@@H]5OC(C)[C@H](O)[C@@H](O)[C@H]5O)[C@@H](O)[C@H](O)[C@H]4O)cc3O2)cc1O (stereo not given in full)
inactive: Potency [1] | Potency [2] | Potency [3] | Potency [4]

Cc1c(O)c(C)c2c(c1O)C(=O)C[C@@H](c1ccccc1)O2
inactive: Potency [1] | Potency [2] | Potency [3] | Potency [4]

C#CCCC[C@@H]1OC(=O)CNC(=O)C([C@@H](C)CC)NC(=O)[C@@H]2CCCN2C(=O)C([C@@H](C)CC)OC(=O)[C@H](Cc2ccccc2)N(C)C(=O)[C@H](C(C)C)NC(=O)C1(C)C (stereo not given in full)
inactive: Potency [1] | Potency [2] | Potency [3] | Potency [4]

C[C@]12CCC(=O)C=C1[C@@H]1CC1[C@H]1[C@H]3[C@@H]4C[C@H]4[C@@]4(CCC(=O)O4)[C@@]3(C)CC[C@H]12 (stereo not given in full)
inactive: Potency [1] | Potency [2] | Potency [3] | Potency [4]

c1csc(-c2ccc(-c3cccs3)s2)c1
inactive: Potency [1] | Potency [2] | Potency [3] | Potency [4]

COc1ccc2cc1Oc1ccc(cc1)CC1c3cc(c(OC)cc3CCN1C)Oc1c(OC)c(OC)c(OC)c3c1C(C2)N(C)CC3 (stereo not given)
inactive: Potency [1] | Potency [2] | Potency [3] | Potency [4]

O=C1Nc2ccc(Cl)cc2C(C#CC2CC2)(C(F)(F)F)O1 (stereo not given)
inactive: Potency [1] | Potency [2] | Potency [3] | Potency [4]

C[C@H]1C[C@@H]2[C@@H]([C@@H](O)C[C@@]3(C)[C@H]2CC[C@]3(O)C(=O)CO)[C@@]2(C)C=CC(=O)C=C12
inactive: Potency [1] | Potency [2] | Potency [3] | Potency [4]

c1ccc(CNc2nc(NCc3ccccc3)c3ccccc3n2)cc1
active: Potency [1] 19.3 µM | Potency [2] 24.3 µM | Potency [3] 24.3 µM | Potency [4] 3.85 µM

Cc1cccc2c3c(ccc12)C1=C(C(=O)C3=O)[C@@H](C)CO1
inactive: Potency [1] | Potency [2] | Potency [3] | Potency [4]
